Target: 6-IATR-E. coli SSB (G26C) (Escherichia coli, UniProt P0AGE0 SEQ:1-177, G26C)
Assay: competition; stated only as similar result to IDCC-G26C
Conditions: tags: 6-IATR label on Cys26; chain copies: 4 (stated, tetramer); ssDNA

TTTTTTTTTTTTTTTTTTTTTTTTTTTTTTTTTTTTTTTTTTTTTTTTTTTTTTTTTTTTTTTTTTTTTT
binding signal: ~28 fold Kd vs unlabeled SSB

From patent US20110177501, “BIOSENSOR FOR DETECTION AND VISUALISATION OF SINGLE-STRANDED DNA” (MEDICAL RESEARCH COUNCIL, published 2011)
